In PubChem BioAssay (NCATS):
Results filed as inconclusive are left out. Unless noted, the call rests on the fitted dose curve; in most records, active means well fitted curve in either direction with a large enough effect (not every such curve was filed as active); inconclusive means small, poorly fitted or top-dose-only effect, or another doubt; inactive means flat fitted curve, though single readings scatter.

Columns and labels:
[1] = AP1 Signaling Pathway (AID 357); conditions: ME-180 AP-1-bla reporter, EGF-induced, beta-lactamase ratio, 5 h; at 17.2 µM (top of the series) unless noted; further: on the % scale 0 is the no-effect control and ±100 the full control effect
Outline: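 AP-1-bla ME-180 cells with beta-lactamase reporter under AP-1 response element, stimulated with EC50 EGF; compounds titrated, 5 hours at 37 degrees Celsius. CCF4 read at 460/530 nm ratio; positive and negative modulators judged by AC50.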

[2] = NFAT Signaling Pathway (AID 444); conditions: Jurkat NFAT-bla M1, carbachol, beta-lactamase ratio, 5 h; at 17.2 µM (top of the series) unless noted;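 further: carbachol stimulus at about its EC50 of 1 µM final; on the % scale 0 is the no-effect control and ±100 the full control effect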
Outline: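 Jurkat cells carrying an NFAT-driven β-lactamase reporter and co-transfected muscarinic M1 receptor were treated with compound plus carbachol (1 uM final, an EC50 level) for 5 h at 37 °C. CCF4 loading followed for 1 h at RT; 460/530 nm ratio gave %activity.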

[3] = Stat Signaling Pathway (AID 446); conditions: ME-180 SIE beta-lactamase reporter, IL-6 stimulated, 5 h; at 17.2 µM (top of the series) unless noted;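 further: ME-180 cervical cancer cells given 40 pM IL-6 alongside compound; SIE-controlled beta-lactamase reporter measured as 460/530 nm FRET emission ratio; on the % scale 0 is the no-effect control and ±100 the full control effect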
Outline: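 Reporter line: ME-180 cervical carcinoma, SIE-beta-lactamase. Treatment: compound with 40 pM IL-6, 5 hrs, 37 C, in low-serum OPTI-MEM with 10 mM HEPES pH 7.3. Detection: 460/530 nm fluorescence.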

[4] = molecular target: Glucocorticoid receptor (Homo sapiens) (UniProt P04150); assay: GR-GFP Redistribution (AID 450;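 active means compounds whose dose series gives a full or clear partial fitted curve of increased nuclear translocation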; further: potency means the concentration at half of the fitted maximal effect)
Glucocorticoid receptor (Homo sapiens), sequence (P04150 whole entry, looked up): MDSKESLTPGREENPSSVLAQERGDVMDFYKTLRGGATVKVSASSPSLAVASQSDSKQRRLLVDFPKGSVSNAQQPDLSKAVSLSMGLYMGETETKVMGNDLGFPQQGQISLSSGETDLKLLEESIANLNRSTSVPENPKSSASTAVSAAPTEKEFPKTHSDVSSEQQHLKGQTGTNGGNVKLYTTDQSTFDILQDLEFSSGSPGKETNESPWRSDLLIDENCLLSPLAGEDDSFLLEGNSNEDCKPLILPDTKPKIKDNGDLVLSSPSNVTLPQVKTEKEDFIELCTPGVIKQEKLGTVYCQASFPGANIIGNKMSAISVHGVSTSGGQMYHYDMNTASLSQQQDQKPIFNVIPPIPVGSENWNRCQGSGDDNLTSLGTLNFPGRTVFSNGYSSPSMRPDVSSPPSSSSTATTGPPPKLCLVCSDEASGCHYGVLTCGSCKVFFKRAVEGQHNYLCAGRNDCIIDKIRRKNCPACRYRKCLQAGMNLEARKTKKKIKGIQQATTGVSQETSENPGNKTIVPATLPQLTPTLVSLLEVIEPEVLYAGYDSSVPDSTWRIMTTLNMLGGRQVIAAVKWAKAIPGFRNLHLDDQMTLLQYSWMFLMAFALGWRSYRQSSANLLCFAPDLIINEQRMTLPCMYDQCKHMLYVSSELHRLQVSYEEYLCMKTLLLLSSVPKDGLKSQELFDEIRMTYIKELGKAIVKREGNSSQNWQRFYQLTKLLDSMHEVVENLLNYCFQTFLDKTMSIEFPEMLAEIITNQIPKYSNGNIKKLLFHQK

CCOc1ccc(N=C2C(=O)N(CN3CCOCC3)c3ccccc32)cc1
inactive: activity change, negative = inhibition [1] 2.27% | activity change, negative = inhibition [2] 6.57% | activity, negative = inhibition [3] -3% | Potency [4] > 20.6 µM

CCCCn1c(-c2ccc(Cl)cc2)nc2c(=O)n(C)c(=O)[nH]c21
inactive: activity change, negative = inhibition [1] 22.6% | activity change, negative = inhibition [2] -14.1% | activity, negative = inhibition [3] 27.6% | Potency [4] > 20.6 µM

CCOC(=O)Cc1nnc(Nc2cccc(O)c2)c2ccccc12
inactive: activity change, negative = inhibition [1] -12.7% | activity change, negative = inhibition [2] -6.58% | activity, negative = inhibition [3] -17.1% | Potency [4] > 20.6 µM

CCCCn1c2nc3ccccc3nc2c2c(=O)n(CC(C)C)cnc21
inactive: activity change, negative = inhibition [1] -1.88% | activity change, negative = inhibition [2] -20.4% | activity, negative = inhibition [3] -6.11% | Potency [4] > 20.6 µM

CN(C)S(=O)(=O)Nc1ccc(NS(=O)(=O)N(C)C)c(S(=O)(=O)c2ccccc2)c1
inactive: activity change, negative = inhibition [1] -9.87% | activity change, negative = inhibition [2] -5.57% | activity, negative = inhibition [3] 21.4% | Potency [4] > 20.6 µM

Cc1c(CCC#N)c(N2CCCCC2)n2c(nc3ccccc32)c1C#N
inactive: activity change, negative = inhibition [1] -4.98% | activity change, negative = inhibition [2] -11.4% | activity, negative = inhibition [3] 10.9% | Potency [4] > 20.6 µM

Cc1cc(C)nc(CC(N)=O)n1
inactive: activity change, negative = inhibition [1] 0.0367% | activity change, negative = inhibition [2] 4.47% | activity, negative = inhibition [3] -0.0254% | Potency [4] > 20.6 µM

CCCCC(CCC(=O)Nc1ccc(C(=O)OC)cc1)C(=O)O (stereo not given)
inactive: activity change, negative = inhibition [1] 9.55% | activity change, negative = inhibition [2] 7.48% | activity, negative = inhibition [3] 8.56% | Potency [4] > 20.6 µM

Cc1c(/C(O)=C2/C(=O)C(=O)N(CCCN3CCOCC3)C2c2ccncc2)cnn1-c1ccccc1 (stereo not given)
inactive: activity change, negative = inhibition [1] 5.29% | activity change, negative = inhibition [2] -3.84% | activity, negative = inhibition [3] 5.14% | Potency [4] > 20.6 µM

OCCN=C(c1ccccc1)C12CN3CN(CN(C3)C1)C2
inactive: activity change, negative = inhibition [1] 6.77% | activity change, negative = inhibition [2] -21.4% | activity, negative = inhibition [3] 3.31% | Potency [4] > 20.6 µM

CCOC(=O)C(Oc1ccc(=O)[nH]n1)C(C)=O (stereo not given)
inactive: activity change, negative = inhibition [1] 3.6% | activity change, negative = inhibition [2] 5.95% | activity, negative = inhibition [3] 2.15% | Potency [4] > 20.6 µM

N#CCCSc1nc(N2CCOCC2)c2c(c1C#N)CCCC2
inactive: activity change, negative = inhibition [1] -2.29% | activity change, negative = inhibition [2] 13.2% | activity, negative = inhibition [3] -12.4% | Potency [4] > 20.6 µM

Cc1ccc(CC2CC(=O)N(c3ccc4c(c3)OCCO4)C2=O)cc1 (stereo not given)
inactive: activity change, negative = inhibition [1] -5.59% | activity change, negative = inhibition [2] 4.5% | activity, negative = inhibition [3] 0.576% | Potency [4] > 20.6 µM

O=c1c2c3c(sc2n2cnnc2n1C1CCCCC1)CCC3
inactive: activity change, negative = inhibition [1] -5.1% | activity change, negative = inhibition [2] -1.53% | activity, negative = inhibition [3] 22.2% | Potency [4] > 20.6 µM

Nc1ccc(Cl)cc1/C(=N/O)c1ccccc1
inactive: activity change, negative = inhibition [1] -16.4% | activity change, negative = inhibition [2] -13.5% | activity, negative = inhibition [3] -5.27% | Potency [4] > 20.6 µM

CCOC(=O)/C(C#N)=C1/SC(CCO)C(=O)N1c1ccccc1 (stereo not given)
inactive: activity change, negative = inhibition [1] -6.66% | activity change, negative = inhibition [2] 2.53% | activity, negative = inhibition [3] -3.36% | Potency [4] > 20.6 µM

COc1ccc(C2=Nn3c(nnc3-c3ccccn3)SC2)cc1
inactive: activity change, negative = inhibition [1] -4.44% | activity change, negative = inhibition [2] 2.81% | activity, negative = inhibition [3] 6.62% | Potency [4] > 20.6 µM

Cc1ccc2cc(CNC(C)C)c(=O)[nH]c2c1
inactive: activity change, negative = inhibition [1] 3.13% | activity change, negative = inhibition [2] -10.3% | activity, negative = inhibition [3] -4.43% | Potency [4] > 20.6 µM

OC(CNCCCN1CCCCC1)COc1ccccc1 (stereo not given)
inactive: activity change, negative = inhibition [1] -10.5% | activity change, negative = inhibition [2] -28.5% | activity, negative = inhibition [3] 9.93% | Potency [4] > 20.6 µM

Cc1cc(=O)oc(C)c1C(=O)NCCC1=CCCCC1
inactive: activity change, negative = inhibition [1] 12.2% | activity change, negative = inhibition [2] -27.5% | activity, negative = inhibition [3] 2.06% | Potency [4] > 20.6 µM

O=C(NCc1ccccc1)C1C(=O)N(Cc2ccccc2)C(=O)C1C1(O)CCCC1 (stereo not given)
inactive: activity change, negative = inhibition [1] -16.6% | activity change, negative = inhibition [2] 23.6% | activity, negative = inhibition [3] -6.02% | Potency [4] > 20.6 µM

CCCOc1ccc(/C(O)=C2/C(=O)C(=O)N(CCN(C)C)C2c2ccc(OC)c(OC)c2)cc1 (stereo not given)
inactive: activity change, negative = inhibition [1] -7.95% | activity change, negative = inhibition [2] 5.84% | activity, negative = inhibition [3] -1.07% | Potency [4] > 20.6 µM

c1ccc(C2=Nn3c(nnc3-c3ccccn3)SC2)cc1
inactive: activity change, negative = inhibition [1] -4.27% | activity change, negative = inhibition [2] -8.45% | activity, negative = inhibition [3] 5.46% | Potency [4] > 20.6 µM

CN1CCc2c(sc3c2C(=O)NC(c2ccco2)N3)C1 (stereo not given)
inactive: activity change, negative = inhibition [1] -0.778% | activity change, negative = inhibition [2] -3.54% | activity, negative = inhibition [3] 23.6% | Potency [4] > 20.6 µM

Cc1ccc(-c2nn(CCC(=O)NCC3CCCO3)c(=O)c3ccccc23)cc1 (stereo not given)
inactive: activity change, negative = inhibition [1] -6.92% | activity change, negative = inhibition [2] -7.06% | activity, negative = inhibition [3] 4.3% | Potency [4] > 20.6 µM
